Assay results reported in PubChem BioAssay AID1159580 (chemical genetic matrix, 2015).
Hit rate of the full screen: of about 5,500 compounds, about 2,000 (36%) were called active. About 18% were inconclusive and are not listed. Some of the results follow. A number with no mark means an inactive call. Cut-off read from the data, not from the text of the source: active = normalized growth mostly below about 0.91 (no sharp cut-off); inconclusive = no clear call, values can overlap the other calls; inactive = mostly above about 0.92.

Experiment: chemical genetic growth profiling, strain panel (AID 1159580);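 note: tested at 20 µM; growth read once vehicle control cultures reached saturation at 30 °C; 1 = growth at the plate median or of vehicle wells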
Settings: S. cerevisiae deletion strains, growth OD
[1] = locus YAR019C, strain CDC15, stronger effect = lower value
[2] = locus YBL105C, strain PKC1, stronger effect = lower value
[3] = locus YBR135W, strain CKS1, stronger effect = lower value
[4] = locus YBR136W, strain MEC1, stronger effect = lower value
[5] = locus YBR160W, strain CDC28, stronger effect = lower value
[6] = locus YDL017W, strain CDC7, stronger effect = lower value
[7] = locus YDL028C, strain MPS1, stronger effect = lower value
[8] = locus YDL101C, strain DUN1, stronger effect = lower value
[9] = locus YDL108W, strain KIN28, stronger effect = lower value
[10] = locus YDL132W, strain cdc53, stronger effect = lower value
[11] = locus YDL214C, strain PRR2, stronger effect = lower value
[12] = locus YDR052C, strain DBF4, stronger effect = lower value
[13] = locus YDR054C, strain cdc34, stronger effect = lower value
[14] = locus YDR226W, strain ADK1, stronger effect = lower value
[15] = locus YDR477W, strain SNF1, stronger effect = lower value
[16] = locus YER123W, strain YCK3, stronger effect = lower value
[17] = locus YER133W, strain GLC7, stronger effect = lower value
[18] = locus YFL009W, strain cdc4, stronger effect = lower value
[19] = locus YFL029C, strain CAK1, stronger effect = lower value
[20] = locus YFR003C, strain YPI1, stronger effect = lower value
[21] = locus YFR019W, strain FAB1, stronger effect = lower value
[22] = locus YFR028C, strain CDC14, stronger effect = lower value
[23] = locus YGR040W, strain KSS1, stronger effect = lower value
[24] = locus YGR052W, strain FMP48, stronger effect = lower value
[25] = locus YGR092W, strain DBF2, stronger effect = lower value
[26] = locus YHR079C, strain IRE1, stronger effect = lower value
[27] = locus YHR082C, strain KSP1, stronger effect = lower value
[28] = locus YHR205W, strain SCH9, stronger effect = lower value
[29] = locus YIL147C, strain SLN1, stronger effect = lower value
[30] = locus YJL095W, strain BCK1, stronger effect = lower value
[31] = locus YJL128C, strain PBS2, stronger effect = lower value
[32] = locus YJL157C, strain FAR1, stronger effect = lower value
[33] = locus YJR016C, strain ILV3, stronger effect = lower value
[34] = locus YJR066W, strain TOR1 (second series), stronger effect = lower value
[35] = locus YJR066W, strain TOR1, stronger effect = lower value
[36] = locus YKL048C, strain ELM1, stronger effect = lower value
[37] = locus YKL067W, strain YNK1, stronger effect = lower value
[38] = locus YKL101W, strain HSL1, stronger effect = lower value
[39] = locus YKL193C, strain SDS22, stronger effect = lower value
[40] = locus YKL203C, strain TOR2, stronger effect = lower value
[41] = locus YLR113W, strain HOG1, stronger effect = lower value
[42] = locus YLR133W, strain CKI1, stronger effect = lower value
[43] = locus YLR403W, strain SFP1, stronger effect = lower value
[44] = locus YML070W, strain DAK1, stronger effect = lower value
[45] = locus YMR001C, strain CDC5, stronger effect = lower value
[46] = locus YMR205C, strain PFK2 (second series), stronger effect = lower value
[47] = locus YMR277W, strain FCP1, stronger effect = lower value
[48] = locus YNL006W, strain LST8, stronger effect = lower value
[49] = locus YNL020C, strain ARK1, stronger effect = lower value
[50] = locus YNL161W, strain CBK1, stronger effect = lower value
[51] = locus YNL183C, strain NPR1, stronger effect = lower value
[52] = locus YNL207W, strain RIO2, stronger effect = lower value
[53] = locus YNL222W, strain SSU72, stronger effect = lower value
[54] = locus YNL307C, strain MCK1 (second series), stronger effect = lower value
[55] = locus YOL078W, strain AVO1, stronger effect = lower value
[56] = locus YOL136C, strain PFK27, stronger effect = lower value
[57] = locus YOR061W, strain CKA2, stronger effect = lower value
[58] = locus YOR119C, strain RIO1, stronger effect = lower value
[59] = locus YOR231W, strain MKK1, stronger effect = lower value
[60] = locus YOR329C, strain SCD5, stronger effect = lower value
[61] = locus YPL031C, strain PHO85, stronger effect = lower value
[62] = locus YPL153C, strain RAD53, stronger effect = lower value
[63] = locus YPL204W, strain HRR25, stronger effect = lower value
[64] = locus YPL209C, strain IPL1, stronger effect = lower value
[65] = locus YPL256C, strain CLN2, stronger effect = lower value
[66] = locus YPR025C, strain CCL1, stronger effect = lower value
[67] = locus YPR106W, strain ISR1, stronger effect = lower value
[68] = locus YPR111W, strain DBF20, stronger effect = lower value
[69] = strain NNK1, stronger effect = lower value
[70] = strain TSCII, stronger effect = lower value

CC(C)OC(=O)Nc1cc(Cl)cc(Cl)c1
normalized growth [1]: 0.971 | normalized growth [2]: 0.97 | normalized growth [3]: 0.964 | normalized growth [4]: 0.986 | normalized growth [5]: 0.981 | normalized growth [6]: 0.974 | normalized growth [7]: 0.996 | normalized growth [8]: 0.972 | normalized growth [9]: 0.98 | normalized growth [10]: 0.953 | normalized growth [11]: 0.864 | normalized growth [12]: 0.993 | normalized growth [13]: 0.939 | normalized growth [14]: 0.982 | normalized growth [15]: 0.873 | normalized growth [16]: 0.845 | normalized growth [17]: 0.764 | normalized growth [18]: 0.96 | normalized growth [19]: 0.972 | normalized growth [20]: 0.972 | normalized growth [21]: 0.966 | normalized growth [22]: 0.985 | normalized growth [23]: 0.838 | normalized growth [24]: 0.822 | normalized growth [25]: 0.765 | normalized growth [26]: 0.754 | normalized growth [27]: 0.988 | normalized growth [28]: 0.777 | normalized growth [29]: 0.987 | normalized growth [30]: 0.716 | normalized growth [31]: 0.899 | normalized growth [32]: 0.902 | normalized growth [33]: 0.957 | normalized growth [34]: 0.883 | normalized growth [35]: 0.99 | normalized growth [36]: 0.864 | normalized growth [37]: 0.857 | normalized growth [38]: 0.888 | normalized growth [39]: 0.97 | normalized growth [40]: 0.944 | normalized growth [41]: 0.479 (active) | normalized growth [42]: 0.915 | normalized growth [43]: 0.853 | normalized growth [44]: 0.848 | normalized growth [45]: 0.985 | normalized growth [46]: 0.898 | normalized growth [47]: 0.939 | normalized growth [48]: 0.968 | normalized growth [49]: 0.9 | normalized growth [50]: 0.969 | normalized growth [51]: 0.707 | normalized growth [52]: 0.975 | normalized growth [53]: 0.978 | normalized growth [54]: 0.868 | normalized growth [55]: 0.974 | normalized growth [56]: 0.849 | normalized growth [57]: 0.875 | normalized growth [58]: 0.85 | normalized growth [59]: 0.729 | normalized growth [60]: 0.976 | normalized growth [61]: 0.756 | normalized growth [62]: 0.8 | normalized growth [63]: 0.791 | normalized growth [64]: 0.973 | normalized growth [65]: 0.682 (active) | normalized growth [66]: 0.978 | normalized growth [67]: 0.959 | normalized growth [68]: 0.948 | normalized growth [69]: 0.963 | normalized growth [70]: 0.967

O=C(/C=C/c1ccc(Cl)cc1)Nc1cccc(Cl)c1
normalized growth [1]: 0.958 | normalized growth [2]: 0.948 | normalized growth [3]: 0.961 | normalized growth [4]: 0.961 | normalized growth [5]: 0.961 | normalized growth [6]: 0.949 | normalized growth [7]: 0.951 | normalized growth [8]: 0.973 | normalized growth [9]: 0.961 | normalized growth [10]: 0.962 | normalized growth [11]: 0.88 | normalized growth [12]: 0.952 | normalized growth [13]: 0.958 | normalized growth [14]: 0.95 | normalized growth [15]: 0.838 | normalized growth [16]: 0.631 | normalized growth [17]: 0.831 | normalized growth [18]: 0.963 | normalized growth [19]: 0.949 | normalized growth [20]: 0.953 | normalized growth [21]: 0.936 | normalized growth [22]: 0.968 | normalized growth [23]: 0.816 | normalized growth [24]: 0.819 | normalized growth [25]: 0.485 | normalized growth (locus YHR030C, strain SLT2, stronger effect = lower value): 0.846 (active) | normalized growth [26]: 0.853 | normalized growth [27]: 0.875 | normalized growth [28]: 0.744 | normalized growth [29]: 0.96 | normalized growth [30]: 0.754 | normalized growth [31]: 0.919 | normalized growth [32]: 0.889 | normalized growth [33]: 0.965 | normalized growth [34]: 0.877 | normalized growth [35]: 0.831 | normalized growth [36]: 0.895 | normalized growth [37]: 0.876 | normalized growth [38]: 0.872 | normalized growth [39]: 0.956 | normalized growth [40]: 0.881 | normalized growth [41]: 0.816 (active) | normalized growth [42]: 0.864 | normalized growth [43]: 0.774 | normalized growth [44]: 0.798 | normalized growth [45]: 0.96 | normalized growth [46]: 0.886 | normalized growth [47]: 0.957 | normalized growth [48]: 0.971 | normalized growth [49]: 0.883 | normalized growth [50]: 0.965 | normalized growth [51]: 0.796 | normalized growth [52]: 0.948 | normalized growth [53]: 0.961 | normalized growth [54]: 0.699 | normalized growth [55]: 0.938 | normalized growth [56]: 0.839 | normalized growth [57]: 0.857 | normalized growth [58]: 0.867 | normalized growth [59]: 0.837 | normalized growth [60]: 0.957 | normalized growth [61]: 0.835 | normalized growth [62]: 0.863 | normalized growth [63]: 0.822 | normalized growth [64]: 0.96 | normalized growth [65]: 0.862 | normalized growth [66]: 0.952 | normalized growth [67]: 0.944 | normalized growth [68]: 0.942 | normalized growth [69]: 0.96 | normalized growth [70]: 0.965
